Test results reported in PubChem BioAssay (EPA / NIEHS).
Activity calls are given as the source filed them. How the source made its calls: active means hit-call score of the fitted dose curve at least 0.9, where 1 is the maximum; inactive means score below 0.9.

Assay: ATG_E_Box_CIS: Attagene CIS-FACTORIAL HepG2 Assay for human Enhancer Box (E-box) (AID 2282936)
Conditions: HepG2 E-box cis-reporter transcription, actives raise or lower the signal
Procedure, shortened: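 Multiplexed CIS reporter system in transiently transfected HepG2 cells measures native transcription factor activity. Reporter RNA after 24 h exposure is profiled by RT-PCR-capillary electrophoresis.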

SMILES	outcome	AC50
Cn1c(=O)cc(Oc2ccc(F)cc2F)c2cnc(NCC(C)(C)O)nc21	inactive	–
CC(C)CC(C)(O)C#CC(C)(O)CC(C)C (configuration not stated)	inactive	–
CC(C)=CCC/C(C)=C\CO	inactive	–
Cc1ccc(S(=O)(=O)O)cc1C	inactive	–
CC(=O)c1ccc2c(c1)[C@H](NC(=O)c1ccc(F)cc1)[C@@H](O)C(C)(C)O2	inactive	–
C=CCCCCCCCCC(=O)O	inactive	–
O=C(O)c1cccc(Oc2ccccc2)c1	inactive	–
C1N2CN3CN1CN(C2)C3	inactive	–
CC1=CC(=O)CC(C)(C)C1	inactive	–
CNS(=O)(=O)c1cc(C(=O)N2CCC(CCN3C4CCC3CC(n3c(C)nc5ccccc53)C4)(c3cccc(F)c3)CC2)c(Cl)cc1F (configuration not stated)	inactive	–
O=C(O)CCN(C1(C(=O)NO)CCCC1)S(=O)(=O)c1ccc(Oc2ccc(F)cc2)cc1	inactive	–
On1ccccc1=S	–	8.78 µM (active)
CCn1nc(Cc2ccccc2)cc1C1CCN(C[C@H]2C[C@H](N(C)[C@@H](C(=O)O)C(C)C)C[C@@H]2c2cccc(F)c2)CC1	–	79.3 µM (active)

Assay: ATG_M_61_CIS: Attagene CIS-FACTORIAL HepG2 Assay for M61 Transcription Factor (Internal Marker) (AID 2282937)
Conditions: HepG2 Attagene CIS-FACTORIAL M61 internal marker reporter; actives raise or lower the signal
Procedure, shortened: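 HepG2 cells transiently transfected with multiplexed cis-promoter reporter units reporting endogenous transcription factor activity, measured 24 h after dosing. Reporter mRNA quantified by RT-PCR and capillary electrophoresis; bidirectional fit against DMSO baseline.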

SMILES	outcome
O=C(O)CC(O)C(=O)O (configuration not stated)	inactive
CC(C)=CCCC(C)=CC=O	inactive
C=CC(=C)CCC=C(C)C	inactive
CC[C@H]1OC(=O)[C@H](C)[C@@H](O[C@H]2C[C@@](C)(OC)[C@@H](O)[C@H](C)O2)[C@H](C)[C@@H](O[C@@H]2O[C@H](C)C[C@H](N(C)C)[C@H]2O)[C@](C)(O)C[C@@H](C)C(=O)[C@H](C)[C@@H](O)[C@]1(C)O	inactive
O=C1CCC(N2C(=O)c3ccccc3C2=O)C(=O)N1 (configuration not stated)	inactive
C[C@](N)(Cc1ccc(O)c(O)c1)C(=O)O	inactive
Nc1cccc(N)c1	inactive
Cn1c(=O)c2c(ncn2C)n(C)c1=O	inactive
Nc1nc2ncc(CNc3ccc(C(=O)N[C@@H](CCC(=O)O)C(=O)O)cc3)nc2c(=O)[nH]1	inactive
CC(=O)OCCC(C)C	inactive
O=P(OC(CCl)CCl)(OC(CCl)CCl)OC(CCl)CCl	inactive
CCCC(=O)OCC	inactive
COc1cccc(-c2ccc(/C=C\CN3CCCCCC3)cc2Cl)c1	inactive
O=C(OC[C@H]1O[C@@H](OC(=O)c2cc(O)c(O)c(OC(=O)c3cc(O)c(O)c(O)c3)c2)[C@H](OC(=O)c2cc(O)c(O)c(OC(=O)c3cc(O)c(O)c(O)c3)c2)[C@@H](OC(=O)c2cc(O)c(O)c(OC(=O)c3cc(O)c(O)c(O)c3)c2)[C@@H]1OC(=O)c1cc(O)c(O)c(OC(=O)c2cc(O)c(O)c(O)c2)c1)c1cc(O)c(O)c(OC(=O)c2cc(O)c(O)c(O)c2)c1	inactive
CCOCCOCCOCCO	inactive
O=C(O)c1cccc(N(Cc2cccnc2)c2ccc(OC(F)F)c(OC(F)F)c2)c1	inactive
Cn1c(=O)cc(Oc2ccc(F)cc2F)c2cnc(NCC(C)(C)O)nc21	inactive
CC(C)CC(C)(O)C#CC(C)(O)CC(C)C (configuration not stated)	inactive
CC(C)=CCC/C(C)=C\CO	inactive
Cc1ccc(S(=O)(=O)O)cc1C	inactive
CC(=O)c1ccc2c(c1)[C@H](NC(=O)c1ccc(F)cc1)[C@@H](O)C(C)(C)O2	inactive
C=CCCCCCCCCC(=O)O	inactive
O=C(O)c1cccc(Oc2ccccc2)c1	inactive
C1N2CN3CN1CN(C2)C3	inactive
CC1=CC(=O)CC(C)(C)C1	inactive
CNS(=O)(=O)c1cc(C(=O)N2CCC(CCN3C4CCC3CC(n3c(C)nc5ccccc53)C4)(c3cccc(F)c3)CC2)c(Cl)cc1F (configuration not stated)	inactive
O=C(O)CCN(C1(C(=O)NO)CCCC1)S(=O)(=O)c1ccc(Oc2ccc(F)cc2)cc1	inactive
On1ccccc1=S	inactive
CCn1nc(Cc2ccccc2)cc1C1CCN(C[C@H]2C[C@H](N(C)[C@@H](C(=O)O)C(C)C)C[C@@H]2c2cccc(F)c2)CC1	inactive
